Many of the other results were omitted from the sample, so the strongest signals are more common in it than they were.
Assays:
Experiment in all cases: glycan array binding signal (z-score within array); higher = stronger binding
Settings in all cases: glycan notation: IUPAC condensed, linker removed
[1] = target: Fuc(a1-2)Gal(b1-3)GalNAc(a1-3)[Fuc(a1-2)]Gal(b1-4)GlcNAc
How it was run: (§1)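 Glycan array data were curated from 3228 arrays in the Consortium for Functional Glycomics database and kept only where the protein sequence was available. Glycan names were converted to IUPAC-condensed notation, and columns mapping to the same glycan were averaged. The binding signal is a within-array Z-score, averaged across arrays of the same protein sequence at different concentrations or buffers and across linkers. Negative Z-scores can be read as non-binding.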

[2] = target: Fuc(a1-2)Gal(b1-3)[Fuc(a1-4)]GlcNAc(b1-2)Man(a1-3)[Fuc(a1-2)Gal(b1-3)[Fuc(a1-4)]GlcNAc(b1-2)Man(a1-3)]Man(b1-4)GlcNAc(b1-4)GlcNAc
How it was run: as §1

[3] = target: Fuc(a1-2)Gal(b1-3)[Fuc(a1-4)]GlcNAc(b1-3)[Gal(b1-4)GlcNAc(b1-6)]Gal(b1-4)Glc
How it was run: as §1

[4] = target: Fuc(a1-2)Gal(b1-4)Fuc(a1-3)]GlcNAc(b1-2)Man(a1-3)[Fuc(a1-2)Gal(b1-4)[Fuc(a1-3)]GlcNAc(b1-2)Man(a1-6)]Man(b1-4)GlcNAc(b1-4)GlcNAc
How it was run: as §1

[5] = target: Fuc(a1-2)Gal(b1-4)GlcNAc(b1-2)Man(a1-3)[Fuc(a1-2)Gal(b1-4)GlcNAc(b1-2)Man(a1-6)]Man(b1-4)GlcNAc(b1-4)GlcNAc
How it was run: as §1

[6] = target: Fuc(a1-2)[Gal(a1-3)]Gal(b1-3)GlcNAc
How it was run: as §1

[7] = target: Fuc(a1-2)[Gal(a1-3)]Gal(b1-4)GlcNAc(b1-3)GalNAc
How it was run: as §1

[8] = target: Fuc(a1-2)[GalNAc(a1-3)]Gal(b1-3)GlcNAc(b1-3)GalNAc
How it was run: as §1

[9] = target: Fuc(a1-3)[Gal(b1-4)]Glc6S
How it was run: as §1

[10] = target: Fuc(a1-3)[Gal(b1-4)]GlcNAc(b1-6)GalNAc
How it was run: as §1

Fuc(b1-3)GlcNAc = target: Fuc(b1-3)GlcNAc
How it was run: as §1

Gal(a1-2)Gal = target: Gal(a1-2)Gal
How it was run: as §1

Gal(a1-3)Gal = target: Gal(a1-3)Gal
How it was run: as §1

Gal(a1-3)Gal(b1-3)GlcNAc = target: Gal(a1-3)Gal(b1-3)GlcNAc
How it was run: as §1

Gal(a1-3)Gal(b1-4)Glc = target: Gal(a1-3)Gal(b1-4)Glc
How it was run: as §1

[11] = target: Gal(a1-3)Gal(b1-4)GlcNAc(b1-2)Man(a1-3)[Gal(a1-3)Gal(b1-4)GlcNAc(b1-2)Man(a1-6)]Man(b1-4)GlcNAc(b1-4)GlcNAc
How it was run: as §1

Gal(a1-4)GlcNAc = target: Gal(a1-4)GlcNAc
How it was run: as §1

[12] = target: Gal(b1-3)GalNAc(b1-4)[Neu5Ac(a2-3)]Gal(b1-4)Glc
How it was run: as §1

[13] = target: Gal(b1-3)GlcNAc(b1-2)Man(a1-3)[GlcNAc(b1-4)][Gal(b1-3)GlcNAc(b1-2)Man(a1-6)]Man(b1-4)GlcNAc(b1-4)GlcNAc
How it was run: as §1

[14] = target: Gal(b1-3)GlcNAc(b1-3)GalNAc
How it was run: as §1

[15] = target: Gal(b1-3)[Fuc(a1-4)]GlcNAc(b1-2)Man
How it was run: as §1

[16] = target: Gal(b1-3)[Fuc(a1-4)]GlcNAc(b1-2)Man(a1-3)[Gal(b1-3)[Fuc(a1-4)]GlcNAc(b1-2)Man(a1-6)]Man(b1-4)GlcNAc(b1-4)[Fuc(a1-6)]GlcNAc
How it was run: as §1

[17] = target: Gal(b1-3)[GlcNAc(b1-6)]GalNAc
How it was run: as §1

[18] = target: Gal(b1-4)GlcNAc(b1-2)Man(a1-3)[Gal(b1-4)GlcNAc(b1-2)Man(a1-6)][GlcNAc(b1-4)]Man(b1-4)GlcNAc(b1-4)[Fuc(a1-6)]GlcNAc
How it was run: as §1

[19] = target: Gal(b1-4)GlcNAc(b1-2)Man(a1-6)Man(b1-4)GlcNAc(b1-4)GlcNAc
How it was run: as §1

[20] = target: Gal(b1-4)GlcNAc(b1-2)[Gal(b1-4)GlcNAc(b1-6)]Man(a1-6)[GlcNAc(b1-4)][Gal(b1-4)GlcNAc(b1-2)[Gal(b1-4)GlcNAc(b1-4)]Man(a1-3)]Man(b1-4)GlcNAc(b1-4)[Fuc(a1-6)]GlcNAc
How it was run: as §1

[21] = target: Gal(b1-4)GlcNAc(b1-3)Gal(b1-3)GalNAc
How it was run: as §1

[22] = target: Gal(b1-4)GlcNAc(b1-3)Gal(b1-3)GlcNAc
How it was run: as §1

[23] = target: Gal(b1-4)GlcNAc(b1-3)Gal(b1-4)GlcNAc(b1-3)Gal(b1-4)GlcNAc(b1-3)Gal(b1-4)GlcNAc(b1-2)[Gal(b1-4)GlcNAc(b1-3)Gal(b1-4)GlcNAc(b1-3)Gal(b1-4)GlcNAc(b1-3)Gal(b1-4)GlcNAc(b1-6)]Man(a1-6)[Gal(b1-4)GlcNAc(b1-3)Gal(b1-4)GlcNAc(b1-3)Gal(b1-4)GlcNAc(b1-3)Gal(b1-4)GlcNAc(b1-2)Man(a1-3)]Man(b1-4)GlcNAc(b1-4)[Fuc(a1-6)]GlcNAc
How it was run: as §1

[24] = target: Gal(b1-4)GlcNAc(b1-3)Gal(b1-4)GlcNAc(b1-3)GalNAc
How it was run: as §1

B1: AT1G80310(18) (Arabidopsis thaliana), Q0WP36 (protein)
chain: METTTTPLLPGDRSRCGWLRRRLRLKNPLSSELSGAVGDLGTFIPIVLTLTLVSNLDLSTTLIFTGFYNIATGLLFDIPMPVQPMKSIAAVAVSESPHLTPSQIAAAGASTAATLLLLGATGAMSFLYNIIPLPVVRGVQLSQGLQFAFTAIKYVRFNYDTATLKPSSSPRIWLGLDGLILALAALLFIILSTGSGNDREAEDGDLAETSSNESQSRRRRLRLLSSIPSALIVFALGLVLCFIRDPSIFKDLKFGPSKFHILRISWDDWKIGFLRAAIPQIPLSVLNSVIAVCKLSNDLFDKELSATTVSISVGVMNLIGCWFGAMPVCHGAGGLAGQYRFGARSGLSVIFLGIGKLIVGLVFGNSFVRILSQFPIGILGVLLLFAGIELAMASKDMNSKEDSFIMLVCAAVSMTGSSAALGFGCGVVLYLLLKLRTLDCSSVTLFSRSSDESQVDSEAAPRDV
- glycan array binding signal (z-score) [1]: -0.505
- glycan array binding signal (z-score) [2]: -0.097
- glycan array binding signal (z-score) [3]: -0.71
- glycan array binding signal (z-score) [4]: 4.04
- glycan array binding signal (z-score) [5]: 3.83
- glycan array binding signal (z-score) [6]: 2.6
- glycan array binding signal (z-score) [7]: -1.01
- glycan array binding signal (z-score) [8]: 0.205
- glycan array binding signal (z-score) [9]: 1.38
- glycan array binding signal (z-score) [10]: 0.051
- glycan array binding signal (z-score) (Fuc(b1-3)GlcNAc): -0.095
- glycan array binding signal (z-score) (Gal(a1-2)Gal): 0.558
- glycan array binding signal (z-score) (Gal(a1-3)Gal): 3.63
- glycan array binding signal (z-score) (Gal(a1-3)Gal(b1-3)GlcNAc): 3.82
- glycan array binding signal (z-score) (Gal(a1-3)Gal(b1-4)Glc): -0.294
- glycan array binding signal (z-score) [11]: -0.855
- glycan array binding signal (z-score) (Gal(a1-4)GlcNAc): 0.748
- glycan array binding signal (z-score) [12]: -0.754
- glycan array binding signal (z-score) [13]: 1.46
- glycan array binding signal (z-score) [14]: 0.082
- glycan array binding signal (z-score) [15]: 2.96
- glycan array binding signal (z-score) [16]: -0.645
- glycan array binding signal (z-score) [17]: 0.239
- glycan array binding signal (z-score) [18]: 4.28
- glycan array binding signal (z-score) [19]: -0.165
- glycan array binding signal (z-score) [20]: 2.65
- glycan array binding signal (z-score) [21]: -0.393
- glycan array binding signal (z-score) [22]: 1.15
- glycan array binding signal (z-score) [23]: -0.802
- glycan array binding signal (z-score) [24]: -0.75
